# Screens (PubChem)
# Compounds with a hit are over-represented: about 5.3% of the library has one in this group of screens.
# Tau FP inhib: tau fibrillization inhibition (FP); P10636; K18 P301L tau heparin fibrillization, Alexa594 FP, 6 h; Potency, µM (doses to about 57.7 µM), inactives show top-dose activity, negative = inhibition, actives largely listed as inhibitors; 280,000 tested, 0.39% active; AID 1468; note: potency is the fitted concentration of half-maximal effect; nearly all actives have a fitted effect of over 55% in size
# Target sequence (P10636 561-689 P618L limits assumed): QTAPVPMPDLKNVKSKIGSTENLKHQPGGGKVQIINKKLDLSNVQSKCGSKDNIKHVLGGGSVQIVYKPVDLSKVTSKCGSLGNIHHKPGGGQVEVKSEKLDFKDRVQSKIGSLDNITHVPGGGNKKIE
#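 Steps: dispense K18 P301L tau (15 uM plus 0.24 uM Alexa 594 tracer, final) in pH 7 sodium acetate; add compound; add heparin (20 uM final); incubate 6 hr, 37 C; add ThT (30 uM final); after 1 hr ambient, read FP.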
# JMJD2E inh: blocks human JMJD2E demethylase activity; B2RXH2; JMJD2E catalytic domain, FDH-coupled NADH fluorescence (FDH is formaldehyde dehydrogenase); Potency, µM (top dose mostly 57.1 µM), for inactives: top-dose activity change, negative = inhibition, usual class: inhibitors; 230,000 tested, 1.6% active; AID 2147; active = well fitted inhibition curve with a large enough effect, not every such curve was filed as active; inconclusive = small, poorly fitted or top-dose-only effect, or another doubt; inactive = no such curve, though single readings can be large or run the other way;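 note: potency is the fitted concentration of half-maximal effect; 0% = wells with enzyme and -100% = buffer wells without enzyme; nearly all actives have a fitted effect of over 50% in size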
# Target sequence (B2RXH2 1-337 limits assumed): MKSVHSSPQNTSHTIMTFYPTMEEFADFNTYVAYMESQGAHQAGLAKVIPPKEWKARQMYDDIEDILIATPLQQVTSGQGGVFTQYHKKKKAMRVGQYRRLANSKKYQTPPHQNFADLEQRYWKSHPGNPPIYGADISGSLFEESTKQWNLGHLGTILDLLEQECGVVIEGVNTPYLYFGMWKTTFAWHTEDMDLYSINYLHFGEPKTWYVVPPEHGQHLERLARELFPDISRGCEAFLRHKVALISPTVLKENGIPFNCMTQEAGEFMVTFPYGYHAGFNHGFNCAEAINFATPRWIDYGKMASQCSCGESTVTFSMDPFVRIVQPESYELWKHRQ
# Tau fibril ThT: inhibitors of human tau fibril formation, thioflavin T binding; AID 1460; P10636; 270,000 tested, 2.1% active; recombinant tau K18 P301L, heparin-induced fibrillization, ThT fluorescence; Potency, µM (top dose mostly 57.4 µM), for inactives: at the top dose activity, negative = inhibition, actives largely listed as inhibitors; note: potency is the fitted concentration of half-maximal effect; nearly all actives have a fitted effect of over 55% in size
#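 Tau K18 P301L fragment (15 uM unlabeled plus 0.24 uM Alexa 594-labeled) in 100 mM sodium acetate pH 7 with compound, fibrillization induced by 20 uM heparin for 6 hr at 37 C. Thioflavin T (30 uM) added, fluorescence read after 1 hr (ex 450, em 510 nm).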
# FBPA coupling cs: inhibits coupling enzyme system, counter-screen for aldolase hits; activity change, negative = inhibition, % at 58.2 µM, hits read low; 290,000 tested, 0.67% active; coupling enzyme system counterscreen, AmpLite Red fluorescence; in the data active = activity change below about -30%
#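 Compounds tested against the coupling enzymes alone at 57.5 uM final; readout was AmpLite Red fluorescence (525/598 nm) after 20 min at RT.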
# Sfp inh: inhibitors of Bacillus subtilis Sfp phosphopantetheinyl transferase | Q9F4F7 | Biochemical Sfp PPTase activity, qHTS | Potency, µM, without a hit: largest response in the series, negative = inhibition, usual class: inhibitors | 310,000 tested, 3.5% active | AID 1490;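 note: the enzyme is Sfp with the accession as filed and its product quenches rhodamine fluorescence; potency is the fitted concentration of half-maximal effect; 0% = enzyme reaction without inhibitor and -100% = no enzyme wells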
#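 Fluorescence-quenching assay: 15 nM Sfp-PPTase preincubated 15 min at room temperature with compound, then 5 uM rhodamine-CoA and 12.5 uM BHQ-2-labelled YbbR peptide added. Fluorescence (ex 525/em 598 nm) read at start and after 30 min; difference gives rate.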
# Tau fluor counter: counter-screen for tau fibril formation inhibitors; 280,000 tested, 0.93% active; Potency, µM (doses to about 57.7 µM), for inactives: top-dose activity change, negative = decrease; tau K18 P301L (four-repeat tau fragment) Alexa594 fluorescence, heparin fibrillization; note: potency is the fitted concentration of half-maximal effect; nearly all actives have a fitted effect of over 55% in size
#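 Human K18 P301L tau (15 uM unlabeled plus 0.24 uM Alexa 594-labeled, final) in 100 mM sodium acetate pH 7 was mixed with compound and 20 uM heparin and incubated 6 hr at 37 C.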
# Starred values were filed as active, the others as inactive; i = inactive; ? = inconclusive; . = no result shown; [ ] = dose if it differs, or a comment. Unless noted, calls come from the whole dose curve; as a rule, active = well fitted curve in the direction sought with a large enough effect; inconclusive = small, poorly fitted or top-dose-only effect, or another doubt; inactive = no such curve, though single readings can be large; an effect the other way counts as inactive or inconclusive. Unless noted, % is set by controls: 0 for no effect and ±100 for the full control effect.
SMILES,Tau FP inhib,JMJD2E inh,Tau fibril ThT,FBPA coupling cs,Sfp inh,Tau fluor counter
O=C1c2ccccc2CCC1CNCCc1ccc(O)cc1 (stereo not given),10.4%,.,-16.3%,.,56.2µM*,6.4%
CC(NC(=O)Cc1cc(F)cc(F)c1)C(=O)NC(C(=O)OC(C)(C)C)c1ccccc1 (stereo not given),.,.,.,0.7,5.8%,.
O=C(/C=C/c1cccs1)c1ccc([N+](=O)[O-])cc1,12.0%,-5.9%,?,-0.8,-2.5%,-16.2%
C=CCn1c(-c2ccc(OC)c(OC)c2)cs/c1=N\c1ccccn1,1.0%,?,?,-1.4,17.8µM*,-17.5%
CC(Oc1ccccc1)C(=O)Nc1ccc(C(=O)OCc2cc(=O)n3ccsc3n2)cc1 (stereo not given),0.8%,.,0.4%,.,.,?
COc1ccccc1CNc1nc(-c2ccc(N(C)C)cc2)nc2ccccc12,?,?,15.8µM*,-32.3*,15.8µM*,11.2µM*[quencher]
CS(=O)(=O)N1CCc2cc(C(=O)Nc3cccc(F)c3)ccc21,?,.,8.9%,.,.,-7.4%
CCOC(=O)CSc1nc2c(sc3ccccc32)c(=O)n1Cc1ccc(OC)cc1,-3.4%,.,8.5%,.,.,-10.6%
CC(C)[N+]1(C)C2CCC1CC(OC(=O)C(CO)c1ccccc1)C2 (stereo not given),8.6%,-0.9%,4.8%,2.7,10.6%,7.8%
Cc1nnc(NC(=O)CSc2ccc(-c3ccco3)nn2)s1,?,?,?,-2.4,25.1µM*,-25.3%
Cc1ccc(NC(=O)c2cc(-c3ccc(C)o3)nc3ccccc23)cc1,?,-25.5%,-6.8%,-1.9,10µM*,2.7%
N#CC1=C(N)C2=CCCC[C@H]2[C@H](c2ccc(Br)cc2)C1(C#N)C#N,?,-1.3%,14.1µM*,-23.2,7.08µM*,?
COc1cc(O)c(C(=O)/C=C/c2ccc(O)c(OC)c2)c(OC)c1,0.6%,?,1.78µM*,1.5,-37.6%,-28.5%
COc1ccc(C)c2sc(NNC(=O)COc3ccccc3)nc12,6.8%,-9.7%,-3.6%,0.6,56.2µM*,-7.7%
CN(C)S(=O)(=O)Oc1ccsc1C(=O)Nc1ccc(Cl)c(Cl)c1,?,?,3.2%,-12.5,-1.8%,?
CCOc1ccc(NC(=O)CSc2ccc(-c3ccco3)nn2)cc1,.,.,.,.,-11.7%,.
COc1cc(C2CC(=O)Nc3c2c(C)nn3-c2nncc(-c3ccccc3)n2)cc(OC)c1OC (stereo not given),?,.,?,.,.,-23.2%
COc1ccc(CNC(=O)CCCc2cn(C)c3ccccc23)c(OC)c1,14.1%,.,-3.4%,.,.,-11.6%
Cc1cc(NC(=O)c2cc([N+](=O)[O-])cc([N+](=O)[O-])c2C)no1,-9.5%,-1.2%,12.2%,-2.3,79.4µM*,-2.5%
CCOc1ccccc1NC(=O)C(C)Sc1nc2c(c(=O)[nH]1)CCCC2 (stereo not given),1.8%,.,-1.6%,.,.,-5.2%
CCOC(=O)/C=C(C)\C=C\c1c[nH]c2ccccc12,15.3%,?,?,-4.4,13.3%,14.1µM*[quencher]
COc1ccc(OC)c(-c2ccccc2/C=N/NS(=O)(=O)c2ccc(C)cc2)c1,-2.2%[11.6 µM],.,-16.0%[11.5 µM],7.9,-4.7%,-16.6%[11.6 µM]
CCN(CC)S(=O)(=O)c1ccc(NC(=O)c2c(C)oc3ncnc(N4CCOCC4)c23)cc1,3.3%,.,3.0%,.,.,3.1%
CC(=O)/C=C(\C)N=Nc1c(O)[nH]c2ccccc12,-4.4%,2.7%,7.94µM*,-0.8,11.7%,-11.3%
CCCc1ccc(OCC(=O)Nc2sc3c(c2C(=O)OCC)CCC(C(C)(C)C)C3)cc1 (stereo not given),2.4%,.,-9.1%,.,.,-1.0%
SMILES,Tau FP inhib,JMJD2E inh,Tau fibril ThT,FBPA coupling cs,Sfp inh,Tau fluor counter
CC(=O)c1cc(C(=O)c2ccccc2)sc1Nc1ccccc1,-9.7%,?,?,-3.9,79.4µM*,?
COc1cc2c(cc1NC(=S)Nc1cccc(C(F)(F)F)c1)oc1ccccc12,?,?,?,-4.3,-14.0%,12.6µM*[quencher]
COc1cccc(/C=N/NC(=O)Cn2nc(C)c([N+](=O)[O-])c2C)c1O,0.9%,11.2µM*,-4.2%,4.8,11.7%,-10.1%
COc1ccc(Cl)cc1N1C(=O)CN(Cc2cc(OC)c(OC)c(OC)c2)C1=S,.,.,.,-2.5,50.1µM*,.
COc1cccc(/C=N/NC(=O)c2ccc(COc3ccc(Cl)cc3Cl)o2)c1,-16.1%,i,-22.3%,2.4,0.794µM*,-20.0%
COC(=O)c1ccc(NS(=O)(=O)c2ccc3[nH]c4c(c3c2)CCCCC4)cc1,?,.,-0.8%,.,.,3.98µM*[quencher]
Cc1ccc(-c2nnn(CC(=O)N(c3ccccc3)C(C(=O)NC3CCCC3)c3ccncc3)n2)o1 (stereo not given),.,.,.,5.7,12.3%,.
Cc1ccc(C(c2sc3nc(-c4ccco4)nn3c2O)N2CCN(Cc3ccccc3)CC2)cc1 (stereo not given),-4.3%,.,-14.8%,.,.,-19.5%
COc1cc(/C=C2\SC(=S)N(Nc3ncc(C(F)(F)F)cc3Cl)C2=O)ccc1O,-14.9%,-5.2%,15.8µM*,-5.8,?,14.1µM*[quencher]
CCOC(=O)C1OC1C(=O)N[C@@H](CC(C)C)C(=O)NCCC(C)C (stereo not given in full),.,.,.,0.6,-1.3%,.
COc1ccc(-c2nc(-c3ccccc3)c(NC(C)C)o2)cc1,6.1%,-5.6%,1.6%,3.8,-8.4%,2.4%
